Screening data as filed in PubChem BioAssay.
USP2a inh: blocks human ubiquitin-specific protease USP2a; 0.01% of 330,000 active; USP2 core, Ub-CHOP2 coupled fluorogenic reporter, 485/531; Potency, µM (series often up to 38.3 µM), usual class: inhibitors
Target sequence (O75604 whole entry, looked up): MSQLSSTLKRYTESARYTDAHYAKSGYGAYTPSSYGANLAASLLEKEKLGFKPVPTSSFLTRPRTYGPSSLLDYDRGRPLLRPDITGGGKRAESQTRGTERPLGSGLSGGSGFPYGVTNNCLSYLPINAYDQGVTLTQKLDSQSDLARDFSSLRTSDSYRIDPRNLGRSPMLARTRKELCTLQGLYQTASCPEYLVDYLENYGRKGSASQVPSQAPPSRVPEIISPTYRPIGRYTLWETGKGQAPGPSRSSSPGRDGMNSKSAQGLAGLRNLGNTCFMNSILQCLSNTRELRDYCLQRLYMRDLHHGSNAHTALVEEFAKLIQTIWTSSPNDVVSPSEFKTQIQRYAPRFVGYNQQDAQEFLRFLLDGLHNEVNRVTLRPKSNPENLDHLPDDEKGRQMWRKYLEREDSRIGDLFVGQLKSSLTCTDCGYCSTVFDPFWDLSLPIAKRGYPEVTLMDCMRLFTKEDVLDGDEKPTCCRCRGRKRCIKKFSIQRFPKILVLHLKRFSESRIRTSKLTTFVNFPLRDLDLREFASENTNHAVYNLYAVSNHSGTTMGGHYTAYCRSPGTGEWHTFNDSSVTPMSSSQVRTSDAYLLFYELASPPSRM
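Deubiquitinase activity read as fluorescence (485/531 nm) after Ub-CHOP2 cleavage activates the enterokinase reporter on its substrate; USP2 core 10nM, Ub-CHOP2 and substrate 25nM each, 30min compound preincubation then 60min RT; data normalized to NEM, curves fitted.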
IL-1B inflam inh: blocks inflammasome-driven IL-1 beta release | THP-1 LPS/ATP IL-1B secretion, AlphaLISA, 16 h; hits give low values | activity change, % at 57.5 µM | 4.7% of 360,000 active | AID 743279; in the data active = activity change below about -50%; inconclusive = mostly about -30% to -49%
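Secreted IL-1B measured by AlphaLISA bead assay after 16 h compound exposure of THP-1 cells; compounds (final up to 57.5 uM) added 1 h before LPS (250 ng/mL) and ATP (1.25 mM) stimulation; lower signal means less secretion.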
ATXN2 expr inh: ATXN2 expression inhibition. 0.72% of 360,000 active. Potency, µM (titrated, usually from 57 µM), hits mostly inhibitors. HEK-293 ATXN2-luciferase reporter, luminescence, 24 h; also: nearly all actives have a fitted effect of over 55% in size
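ATXN2-luciferase reporter cells (luciferase flanked by upstream and downstream ATXN2 gene portions) were treated 24 h at 37 °C with compounds at up to 57 uM. SteadyGlo luminescence gave expression; GF-AFC fluorescence gave viability.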
S2 tox: reduces viability in counter-screen for ATXN expression inhibitors. S2 cells (HEK-293 line with an ATXN2-luciferase reporter) viability, CellTiter-Fluor protease fluorescence, 24 h. Potency, µM (top dose mostly 56.7 µM), usual class: cytotoxic. 0.49% of 400,000 active; also: nearly all actives have a fitted effect of over 40% in size
USP1 inh: inhibitors of human USP1/UAF1 deubiquitinase; O94782; recombinant USP1/UAF1, Ub-Rhodamine cleavage fluorescence; Potency, µM (top dose mostly 57.1 µM), actives largely listed as inhibitors; 0.23% of 390,000 active; also: nearly all actives have a fitted effect of over 60% in size
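Step one: compound is pinned into 1nM USP1/UAF1 in HEPES pH 7.8 buffer with TCEP. Step two: 15 min room-temperature incubation. Step three: Ub-Rho (150nM final) starts cleavage, tracked by fluorescence over six one-minute reads.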
Of the large screens only hits and unclear results are named; the others gave an inactive call. The list is not random: actives were taken first. Their share in the collection is about 4.8%. Unless noted, calls follow the shape of the dose curve; as a rule, active = well fitted curve in the direction sought with a large enough effect; inconclusive = small, poorly fitted or top-dose-only effect, or another doubt; inactive = no such curve, though single readings can be large; an effect the other way counts as inactive or inconclusive.

O=C(Nc1nnc(C2CC2)o1)c1ccc(S(=O)(=O)N2CCCc3ccccc32)cc1	ATXN2 expr inh 15.8µM, S2 tox inconclusive
O=C(NCc1ccccc1)c1cccc(COc2cc(Cl)ccc2Cl)c1	none
CC(=O)c1ccc(C(=O)N(CCCN(C)C)c2nc3c(C)c(C)ccc3s2)cc1	none (no result: USP2a inh, IL-1B inflam inh)
O=C(OCc1cn([C@H]2C[C@H](c3ccccc3)N(Cc3cccs3)C[C@@H]2O)nn1)c1ccccc1	none (no result: USP2a inh)
CC(C)c1ccc(CC(=O)N2CCC2(C)C(=O)NCCC#N)cc1 (centres undefined)	none (no result: USP2a inh, USP1 inh)
NC(Cc1ccc(C(F)(F)F)cc1)c1csc(Nc2cc(Oc3ccccc3)ncn2)n1 (centres undefined)	IL-1B inflam inh -88.9, ATXN2 expr inh inconclusive, S2 tox inconclusive (no result: USP2a inh, USP1 inh)
COc1cccc(CNc2nc(NCc3ccccc3)nc3ccsc23)c1	IL-1B inflam inh -55.3, ATXN2 expr inh inconclusive (no result: USP2a inh, USP1 inh)
O=C(Nc1sc2c(c1C(=O)NCc1cccnc1)CCCC2)c1ccco1	IL-1B inflam inh -68.0
C[C@H]1CN([C@@H](C)CO)C(=O)Cc2cc(NC(=O)CCC(F)(F)F)ccc2O[C@H]1CN(C)Cc1ccc(C(F)(F)F)cc1	IL-1B inflam inh -68.7, ATXN2 expr inh inconclusive (no result: S2 tox)
COc1ccccc1NC(=O)Nc1nc(C(N)Cc2ccc(Cl)cc2)cs1 (centres undefined)	ATXN2 expr inh inconclusive, S2 tox inconclusive (no result: USP2a inh, USP1 inh)
COc1cc(-c2ccc(C)cc2)cc2c1OCCN(C(=O)CCn1ccc(C)n1)C2	none (no result: USP2a inh, IL-1B inflam inh, ATXN2 expr inh, USP1 inh)
CCOC(=O)c1c(-c2ccc(F)cc2)csc1NC(=O)CCN1CCOCC1	S2 tox inconclusive
OC(CNCCc1ccc(C(F)(F)F)cc1)COC(c1ccccc1)c1ccccc1 (centres undefined)	IL-1B inflam inh -69, ATXN2 expr inh 28µM, S2 tox inconclusive
NC1=CC(=O)C(=O)c2ccccc21	IL-1B inflam inh inconclusive, ATXN2 expr inh inconclusive, USP1 inh 15.8µM (no result: USP2a inh)
Oc1ccc(Nc2nc(-c3ccccc3O)nc3ccccc23)cc1	IL-1B inflam inh -64.7, S2 tox inconclusive (no result: ATXN2 expr inh)
Cc1cc(C)cc(-n2ccnc2SCC(=O)Nc2ccc(C)cc2C)c1	none (no result: USP2a inh, IL-1B inflam inh)
CCOc1cccc(C(=O)N(Cc2ccc(CC)cc2)C2CCS(=O)(=O)C2)c1 (centres undefined)	none (no result: USP2a inh, IL-1B inflam inh)
COc1ccc2c(c1OC)C(=O)OC2C1c2c(cc3c(c2OC)OCO3)CCN1C (centres undefined)	S2 tox inconclusive
O=C(NCC1CCN(Cc2cccc(Cl)c2)CC1)Nc1ccc(F)c(Cl)c1	ATXN2 expr inh inconclusive, S2 tox 22µM (no result: USP2a inh, IL-1B inflam inh)
COc1cc2nccc(Oc3ccc(NC(=O)C4(C(=O)Nc5ccc(F)cc5)CC4)cc3)c2cc1OC	ATXN2 expr inh 19µM (no result: USP2a inh, IL-1B inflam inh, S2 tox, USP1 inh)
O=[N+]([O-])c1ccccc1S(=O)(=O)N1CCCc2ccccc21	none
OC[C@H]1O[C@@H](n2cnc3c(=S)nc[nH]c32)[C@H](O)[C@@H]1O	S2 tox inconclusive (no result: USP2a inh, IL-1B inflam inh, USP1 inh)
CCc1cccc(CN2CCC(CNC(=O)Nc3ccc(Cl)cc3)CC2)c1	none (no result: ATXN2 expr inh)
CC1=CC(C)(C)N=C(Nc2nc(C)c3cc(C)cc(C)c3n2)N1	IL-1B inflam inh -95.1, ATXN2 expr inh inconclusive, S2 tox inconclusive
